High-throughput results: PubChem, National Center for Advancing Translational Sciences (NCATS)
Most compounds without a hit are left out; they make up all but 21% or so of the library.
SARS PLpro yeast – SARS-CoV PLP inhibition in yeast. 330,000 compounds, 0.19% hits. AID 485353. S. cerevisiae expressing SARS-CoV PLpro, growth rescue. Potency, µM (titrated, usually from 32.9 µM), for inactives: at the top dose activity, positive = growth rescue, usual class: activators; also: potency is read from the fitted curve at half-maximal effect; 0% is about no effect; nearly all actives have a fitted effect of over 55% in size
Pf growth 96h – inhibits malaria parasite growth, 96 h; P. falciparum luciferase reporter growth, 96 h; 320,000 compounds, 6.9% hits; Potency, µM (doses to about 28.7 µM), inactives show top-dose activity change, negative = inhibition, usual class: inhibitors; AID 504834; active = well fitted inhibition curve with a large enough effect; inconclusive = small, poorly fitted or top-dose-only effect, or another doubt; inactive = no such curve, though single readings can be large or run the other way; also: potency is read from the fitted curve at half-maximal effect; % is scaled to controls: 0 for no effect and ±100 for the full control effect
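96 h incubation, 37 C, 5% CO2, of luciferase-reporter P. falciparum-infected RBCs (2% hematocrit, 0.05% parasitemia final) with test compounds; endpoint luminescence.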
Shiga toxin inh – Shiga toxin inhibition | inhibition, % at 38.7 µM | AID 2315 | Vero cells, Shiga toxin protein synthesis inhibition reporter | 290,000 compounds, 9.2% hits; in the data active = inhibition mostly above about 28%, no sharp cut-off; inactive = mostly below about 43%; also: 0% is about no effect
NS1 function inh – influenza NS1 inhibition; Potency, µM (doses to about 46.1 µM), without a hit: at the highest dose activity, positive = more growth; 270,000 compounds, 0.4% hits; also: potency is read from the fitted curve at half-maximal effect; actives are rising curves; nearly all actives have a fitted effect of over 50% in size
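S. cerevisiae expressing influenza A NS1, grown in glucose, washed, then diluted 1:100 into pH 6.0 -URA galactose medium with 23 nl compound. Growth recovery read as OD600; NS1-free strain serves as control.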
Pf growth 48h – P. falciparum growth inhibition at 48 hours (one generation). P. falciparum luciferase growth in erythrocytes, 48 h. Potency, µM (doses to about 28.7 µM), for inactives: at the top dose activity change, negative = inhibition, hits mostly inhibitors. 310,000 compounds, 5.9% hits; active = well fitted inhibition curve with a large enough effect; inconclusive = small, poorly fitted or top-dose-only effect, or another doubt; inactive = no such curve, though single readings can be large or run the other way; also: potency is read from the fitted curve at half-maximal effect; % is scaled to controls: 0 for no effect and ±100 for the full control effect
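In quantitative HTS format, infected erythrocytes bearing luciferase-reporter parasites were treated for a single generation at 37 C. Luminescence after adding detection reagent served as the growth measure.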
CHX counter – counter-screen hit for Shiga toxin inhibitors, cycloheximide. cell reporter, cycloheximide protein synthesis inhibition counterscreen. max response, %. 300,000 compounds, 12% hits; in the data active = max response mostly above about 13%, no sharp cut-off; inactive = mostly below about 14%; also: read at 38.3 µM for the half of the compounds with a filed dose; 0% is about no effect
The depositor's hits bear a star. Unless noted, calls follow the shape of the full dose curve.

For CCOc1ccc(OCC)c(-c2c(=O)n(OCc3ccc(C(C)(C)C)cc3)c3ccccc3[n+]2[O-])c1 the results were SARS PLpro yeast 1%, Pf growth 96h 12µM*, Shiga toxin inh 12, NS1 function inh 5%, Pf growth 48h inconclusive and CHX counter 2.
Screening CC(=O)N1CCN(CC(=O)c2ccc(Br)cc2)CC1 returned SARS PLpro yeast -23%, Pf growth 96h -7%, Shiga toxin inh 14, NS1 function inh -63%, Pf growth 48h 0% and CHX counter -6.
Cc1sc2ncn(CC(=O)NCCCC(=O)N3CCN(Cc4ccc5c(c4)OCO5)CC3)c(=O)c2c1C was read as SARS PLpro yeast -1%, Pf growth 96h inconclusive, Shiga toxin inh -15, NS1 function inh -2%, Pf growth 48h 7% and CHX counter -3.
Screening CC(C)c1nnc(NC(=O)CCC(=O)N2CCC(Cc3ccccc3)CC2)s1 returned SARS PLpro yeast -3%, Pf growth 96h inconclusive, Shiga toxin inh 9, NS1 function inh -15%, Pf growth 48h -3% and CHX counter -8.
COc1ccc(NS(=O)(=O)c2cccc(C(=O)N3CCN(c4ccccc4O)CC3)c2)cc1 was read as SARS PLpro yeast 1%, Pf growth 96h inconclusive and Pf growth 48h inconclusive.
For COc1cccc(C(c2nnnn2CCc2ccccc2)N2CCN(c3ccccc3)CC2)c1OC (centres undefined) the results were SARS PLpro yeast -41%, Pf growth 96h inconclusive, Shiga toxin inh 4, NS1 function inh -14%, Pf growth 48h 4.7µM* and CHX counter -3.
O=[N+]([O-])c1cccc(S(=O)(=O)N/N=C\c2ccc3c(c2)OCO3)c1 was read as SARS PLpro yeast 1%, Pf growth 96h 16%, Shiga toxin inh 75*, NS1 function inh 3%, Pf growth 48h -7% and CHX counter 43*.
O=C(COc1ccccc1-c1ccccc1)NCc1cccc(Cl)c1 was read as SARS PLpro yeast -49%, Pf growth 96h 13µM*, Shiga toxin inh -6, NS1 function inh 4%, Pf growth 48h inconclusive and CHX counter 0.
`Cc1ccc(Nc2nc(N)nc(CSc3nc(C)cc(C)n3)n2)cc1` gave Pf growth 96h inconclusive, Shiga toxin inh -5, NS1 function inh 1%, Pf growth 48h inconclusive and CHX counter 3.
Screening Clc1ccc(/C=N/NC(=Nc2ccccc2)c2ccccn2)c(Cl)c1 returned SARS PLpro yeast 0%, Pf growth 96h -38%, Shiga toxin inh 124*, NS1 function inh -52%, Pf growth 48h 33% and CHX counter 41*.
`Cc1nc(N)nc2ccccc12` gave NS1 function inh 0%.
For CN1C(=O)/C(=C/c2ccccc2F)Sc2ccc(C(=O)N3CCCC3)cc21 the results were SARS PLpro yeast 1%, Pf growth 96h -7%, Shiga toxin inh -6, NS1 function inh -37%, Pf growth 48h inconclusive and CHX counter 1.
`CC(=O)Nc1ccc(OC(=O)c2ccccc2O)cc1` gave Pf growth 96h -8% and Pf growth 48h -3%.
O=C(NCCc1ccccc1)C1CCC(CNS(=O)(=O)c2ccc(F)cc2)CC1 (centres undefined) was read as SARS PLpro yeast 4%, Pf growth 96h inconclusive, Shiga toxin inh 16, NS1 function inh -3%, Pf growth 48h 11% and CHX counter 16*.
`CN(Cc1ccon1)C(=O)C1CCC(=O)N(Cc2ccc(Cl)cc2)C1` (centres undefined) gave SARS PLpro yeast 2%, Pf growth 96h 2%, Shiga toxin inh -4, NS1 function inh -8%, Pf growth 48h -4% and CHX counter -2.
Screening Cc1nnc(NC(=O)c2ccc(S(=O)(=O)C(F)F)cc2)s1 returned SARS PLpro yeast -1%, Pf growth 96h 123%, Shiga toxin inh 36, NS1 function inh 0%, Pf growth 48h 98% and CHX counter 27*.
`c1ccc(-c2nccnc2-c2ccccc2)cc1` gave SARS PLpro yeast -2%, Pf growth 96h 90%, Shiga toxin inh 2, NS1 function inh -48%, Pf growth 48h inconclusive and CHX counter 13.
Screening O=C(Nc1nnc(CCc2ccccc2)s1)c1ccccc1F returned SARS PLpro yeast 0%, Pf growth 96h 4%, Shiga toxin inh 41, NS1 function inh -58%, Pf growth 48h 36% and CHX counter 26*.
Screening COc1cc(/C=N/NC(=O)C(Cc2c[nH]c3ccccc23)NC(=O)OCc2ccccc2)cc([N+](=O)[O-])c1O (centres undefined) returned SARS PLpro yeast 15%, Pf growth 96h 2%, Shiga toxin inh 6, NS1 function inh inconclusive, Pf growth 48h -4% and CHX counter 1.
`CC(=O)C1=C(C)NC(SCC(=O)Nc2nc3ccccc3s2)=C(C#N)C1c1ccc(Cl)cc1` (centres undefined) gave SARS PLpro yeast 7%, Pf growth 96h 6.6µM*, Shiga toxin inh -9, NS1 function inh inconclusive, Pf growth 48h 7.4µM* and CHX counter 22*.
Screening N#CCc1nc2n(n1)Cc1ccccc1-2 returned SARS PLpro yeast -2%, Pf growth 96h inconclusive, Shiga toxin inh 1, NS1 function inh 5%, Pf growth 48h -18% and CHX counter -4.
C/C(=N\Nc1nc(-c2ccc(C)cc2)nc2ccccc12)c1ccc([N+](=O)[O-])cc1 was read as SARS PLpro yeast 7%, Pf growth 96h 2.1µM*, Shiga toxin inh 11, NS1 function inh -13%, Pf growth 48h 0% and CHX counter 8.
`O=c1ccc(-c2ccccc2)nn1Cc1ccccc1F` gave SARS PLpro yeast 0%, Pf growth 96h 13µM*, Shiga toxin inh 12, NS1 function inh -14%, Pf growth 48h -34% and CHX counter 19.
C/C(=N\OCc1ccccc1C#N)c1cc2ccccc2o1 was read as SARS PLpro yeast -9%, Pf growth 96h 107%, Shiga toxin inh 71*, NS1 function inh -11%, Pf growth 48h 58% and CHX counter 36*.
`O=C1[C@@H]2[C@@H](C(=O)N1c1ccc(OCc3ccccc3)cc1)[C@@H]1c3ccccc3[C@@H]2[n+]2ccccc21` gave NS1 function inh 10%.
CCCc1cc(=O)[nH]c(SCC(=O)NCc2ccc3c(c2)OCO3)n1 was read as SARS PLpro yeast -2%, Pf growth 96h 12µM*, Shiga toxin inh 7, NS1 function inh 21%, Pf growth 48h 4% and CHX counter -4.
`O=C1NC2(CCCCCC2)C(=O)N1Cc1ccccc1Br` gave SARS PLpro yeast -15%, Pf growth 96h 35%, Shiga toxin inh -9, NS1 function inh -10%, Pf growth 48h 9% and CHX counter -6.
`O=C(/C=C/c1ccco1)N1CCCC(c2ccccc2)C1` (centres undefined) gave SARS PLpro yeast -2%, Pf growth 96h 32%, Shiga toxin inh 47*, NS1 function inh -3%, Pf growth 48h 12% and CHX counter 23*.
